Assay [1] has as its system CP250. Put plainly: qHTS profiling for inhibitors of Plasmodium falciparum proliferation (AID 504749). Further: potency means the concentration at half of the fitted maximal effect; nearly all actives have a fitted effect of over 60% in size. The following applies: P. falciparum in erythrocytes, SYBR Green DNA, 72 h; series mostly up to 28.7 µM. Put shortly: (§1)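 SYBR Green fluorescence (ex 485 nm, em 535 nm) reports parasite DNA after 72 h compound exposure of infected red cells at 0.3% parasitemia, 2.5% hematocrit; signal normalized to 0.29 uM artemisinin and vehicle wells.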
(In general: qHTS replaces the single test concentration by a dilution series.)

The subject of assay [2] is CP252. Described as above. The following applies: P. falciparum in erythrocytes, SYBR Green DNA, 72 h; series mostly up to 28.7 µM. The gist of the method: as §1
Assay [3] concerns CP256. Described as above. To be noted: P. falciparum in erythrocytes, SYBR Green DNA, 72 h; series mostly up to 28.7 µM. The gist of the method: as §1
Assay [4] relates to CP260. The assay is described as above. To be noted: P. falciparum in erythrocytes, SYBR Green DNA, 72 h; series mostly up to 28.7 µM. The gist of the method: as §1
Assay [5] deals with CP262. The description is as above. The following applies: P. falciparum in erythrocytes, SYBR Green DNA, 72 h; series mostly up to 28.7 µM. The gist of the method:
as §1

In assay [6] the test system is CP265. Described as above. To be noted: P. falciparum in erythrocytes, SYBR Green DNA, 72 h; series mostly up to 28.7 µM. The gist of the method:
as §1

In assay [7] the test system is CP266. The description is as above. To be noted: P. falciparum in erythrocytes, SYBR Green DNA, 72 h; series mostly up to 28.7 µM. Put shortly:
as §1

In assay [8] the test system is CP268. Described as above. To be noted: P. falciparum in erythrocytes, SYBR Green DNA, 72 h; series mostly up to 28.7 µM. Put shortly:
as §1

Assay [9] has as its system CP269. The assay is described as above. To be noted: P. falciparum in erythrocytes, SYBR Green DNA, 72 h; series mostly up to 28.7 µM. Put shortly: as §1
Assay [10] concerns CP286. The assay is described as above. The following applies: P. falciparum in erythrocytes, SYBR Green DNA, 72 h; series mostly up to 28.7 µM. The gist of the method:
as §1

Assay [11] concerns CP291. The assay is described as above. The following applies: P. falciparum in erythrocytes, SYBR Green DNA, 72 h; series mostly up to 28.7 µM. The gist of the method:
as §1

For assay [12], the system named is CP297. The assay is described as above. The following applies: P. falciparum in erythrocytes, SYBR Green DNA, 72 h; series mostly up to 28.7 µM. The gist of the method: as §1
Assay [13] has as its system CP305. The description is as above. The following applies: P. falciparum in erythrocytes, SYBR Green DNA, 72 h; series mostly up to 28.7 µM. The gist of the method: as §1
The test system of assay [14] is CP315. Described as above. The following applies: P. falciparum in erythrocytes, SYBR Green DNA, 72 h; series mostly up to 28.7 µM. Put shortly:
as §1

Assay [15] relates to CP325. The description is as above. To be noted: P. falciparum in erythrocytes, SYBR Green DNA, 72 h; series mostly up to 28.7 µM. Put shortly:
as §1

In assay [16] the test system is CP329. Described as above. The following applies: P. falciparum in erythrocytes, SYBR Green DNA, 72 h; series mostly up to 28.7 µM. The gist of the method: as §1
In assay [17] the test system is CP335. Described as above. The following applies: P. falciparum in erythrocytes, SYBR Green DNA, 72 h; series mostly up to 28.7 µM. The gist of the method: as §1
Assay [18] relates to DFO2036. The description is as above. To be noted: P. falciparum in erythrocytes, SYBR Green DNA, 72 h; series mostly up to 28.7 µM. The gist of the method:
as §1

For assay [19], the system named is DIV14. The description is as above. To be noted: P. falciparum in erythrocytes, SYBR Green DNA, 72 h; series mostly up to 28.7 µM. Put shortly:
as §1

Assay [20] has as its system DIV17. The assay is described as above. To be noted: P. falciparum in erythrocytes, SYBR Green DNA, 72 h; series mostly up to 28.7 µM. The gist of the method: as §1
Assay [21] has as its system DIV30. The assay is described as above. To be noted: P. falciparum in erythrocytes, SYBR Green DNA, 72 h; series mostly up to 28.7 µM. The gist of the method:
as §1

The test system of assay [22] is Dd2. Described as above. To be noted: P. falciparum in erythrocytes, SYBR Green DNA, 72 h; series mostly up to 28.7 µM. Put shortly:
as §1

Assay [23] concerns ECU. Described as above. The following applies: P. falciparum in erythrocytes, SYBR Green DNA, 72 h; series mostly up to 28.7 µM. Put shortly:
as §1

Assay [24] has as its system FAB9. The description is as above. To be noted: P. falciparum in erythrocytes, SYBR Green DNA, 72 h; series mostly up to 28.7 µM. The gist of the method:
as §1

Assay [25] has as its system GB4. The assay is described as above. To be noted: P. falciparum in erythrocytes, SYBR Green DNA, 72 h; series mostly up to 28.7 µM. The gist of the method: as §1
Assay [26] concerns HB3. Described as above. To be noted: P. falciparum in erythrocytes, SYBR Green DNA, 72 h; series mostly up to 28.7 µM. The gist of the method: as §1
The test system of assay [27] is ICS. The assay is described as above. To be noted: P. falciparum in erythrocytes, SYBR Green DNA, 72 h; series mostly up to 28.7 µM. Put shortly: as §1
The test system of assay [28] is N140. The assay is described as above. The following applies: P. falciparum in erythrocytes, SYBR Green DNA, 72 h; series mostly up to 28.7 µM. Put shortly: as §1
Assay [29] concerns P93_24. The description is as above. The following applies: P. falciparum in erythrocytes, SYBR Green DNA, 72 h; series mostly up to 28.7 µM. The gist of the method:
as §1

The subject of assay [30] is P94_40. The description is as above. The following applies: P. falciparum in erythrocytes, SYBR Green DNA, 72 h; series mostly up to 28.7 µM. Put shortly:
as §1

The subject of assay [31] is PAD. Described as above. To be noted: P. falciparum in erythrocytes, SYBR Green DNA, 72 h; series mostly up to 28.7 µM. The gist of the method: as §1
The subject of assay [32] is PC15. Described as above. The following applies: P. falciparum in erythrocytes, SYBR Green DNA, 72 h; series mostly up to 28.7 µM. Put shortly: as §1
Assay [33] relates to PC26. The description is as above. The following applies: P. falciparum in erythrocytes, SYBR Green DNA, 72 h; series mostly up to 28.7 µM. The gist of the method: as §1
Assay [34] relates to PC49. The description is as above. The following applies: P. falciparum in erythrocytes, SYBR Green DNA, 72 h; series mostly up to 28.7 µM. Put shortly:
as §1

Assay [35] deals with SC27B. The assay is described as above. To be noted: P. falciparum in erythrocytes, SYBR Green DNA, 72 h; series mostly up to 28.7 µM. Put shortly:
as §1

Assay [36] concerns TAB109. Described as above. To be noted: P. falciparum in erythrocytes, SYBR Green DNA, 72 h; series mostly up to 28.7 µM. Put shortly:
as §1

In assay [37] the test system is TAB113. The description is as above. To be noted: P. falciparum in erythrocytes, SYBR Green DNA, 72 h; series mostly up to 28.7 µM. Put shortly:
as §1

The test system of assay [38] is TAB165. Described as above. The following applies: P. falciparum in erythrocytes, SYBR Green DNA, 72 h; series mostly up to 28.7 µM. Put shortly: as §1
In assay [39] the target is Furin (Homo sapiens) (UniProt P09958). Description: Furin counterscreen qHTS for Zika virus inhibitors (AID 1347149). Further: nearly all actives have a fitted effect of over 70% in size. Further: potency means the concentration at half of the fitted maximal effect. Put shortly:
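Counterscreen measures cleavage of 2 microM BOC-RVRR-AMC, below its ~15 microM Km, by 5 nM full-length human furin at pH 7.0 after a 15-min compound preincubation. Inhibition derives from the 15-min fluorescence increase at 37C.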
For orientation: A counterscreen serves to expose hits that act by an unwanted route or on another target.

For assay [40], the system named is Zika virus NS2B-NS3 protease (linked construct). Put plainly: Confirmatory screen NINDS AMC qHTS for Zika virus inhibitors (AID 1347152).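 Further: AMC fluorescence gain from cleaved Bz-Nle-KRR-AMC substrate over 15 min; top concentration of the series differs between compounds; nearly all actives have a fitted effect of over 70% in size.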 The gist of the method: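 In this dose-response qHTS, AMC release from 10 microM Bz-Nle-KRR-AMC by 1 nM linked protease is measured over 15 minutes (about 20% conversion) at pH 8.0. Percent inhibition is fitted to a 4-parameter Hill curve.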

Assay [41] deals with Zika virus NS2B-NS3 protease (unlinked complex). Put plainly: Confirmatory screen GU AMC qHTS for Zika virus inhibitors (AID 1347153). Further: nearly all actives have a fitted effect of over 70% in size. Put shortly: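 Unlinked NS2B-NS3 complex (25 nM) in 10 mM Tris-HCl pH 8.0, 0.01% Tween 20 preincubated 15 min with compound, then 10 microM Bz-Nle-KRR-AMC (Km 18.3 µM). Fluorescence change over 15 min, normalized, Hill-fitted.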
The subject of assay [42] is Zika virus NS2B-NS3 protease (linked construct). Put plainly: 384 well plate NINDS Rhodamine confirmatory qHTS for Zika virus inhibitors (AID 1347164). Further: potency means the concentration at half of the fitted maximal effect; nearly all actives have a fitted effect of over 65% in size. The gist of the method:
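Compounds are incubated about 15 minutes with linked protease (5, 30 or 60 nM final). Rhodamine 110-tagged Ac-LKRR substrate (10 microM final) is added and fluorescence measured after 25 minutes.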

Assay [43] is described as follows: Tertiary RLuc qRT-PCR qHTS assay for Zika virus inhibitors (AID 1347169). Further: top concentration of the series differs between compounds; nearly all actives have a fitted effect of over 55% in size. Put shortly:
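Orthogonal cell-based infection assay using recombinant ZIKV-RLuc (Cambodian) in Vero cells; compound added prior to virus at MOI 1-2. Incubation lasts 48-72 hrs at 37 degrees C before live-cell Renilla substrate is added and luminescence measured.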
For orientation: Real-time PCR tracks product formation cycle by cycle.

Results filed as inconclusive are left out. The source made the active and inactive calls. The call rests on the fitted dose curve; in most records, active means well fitted curve in the direction sought with a large enough effect; inconclusive means small, poorly fitted or top-dose-only effect, or another doubt; inactive means no such curve, though single readings can be large; an effect the other way counts as inactive or inconclusive.

Sequence of Furin (Homo sapiens) (P09958 whole entry, looked up): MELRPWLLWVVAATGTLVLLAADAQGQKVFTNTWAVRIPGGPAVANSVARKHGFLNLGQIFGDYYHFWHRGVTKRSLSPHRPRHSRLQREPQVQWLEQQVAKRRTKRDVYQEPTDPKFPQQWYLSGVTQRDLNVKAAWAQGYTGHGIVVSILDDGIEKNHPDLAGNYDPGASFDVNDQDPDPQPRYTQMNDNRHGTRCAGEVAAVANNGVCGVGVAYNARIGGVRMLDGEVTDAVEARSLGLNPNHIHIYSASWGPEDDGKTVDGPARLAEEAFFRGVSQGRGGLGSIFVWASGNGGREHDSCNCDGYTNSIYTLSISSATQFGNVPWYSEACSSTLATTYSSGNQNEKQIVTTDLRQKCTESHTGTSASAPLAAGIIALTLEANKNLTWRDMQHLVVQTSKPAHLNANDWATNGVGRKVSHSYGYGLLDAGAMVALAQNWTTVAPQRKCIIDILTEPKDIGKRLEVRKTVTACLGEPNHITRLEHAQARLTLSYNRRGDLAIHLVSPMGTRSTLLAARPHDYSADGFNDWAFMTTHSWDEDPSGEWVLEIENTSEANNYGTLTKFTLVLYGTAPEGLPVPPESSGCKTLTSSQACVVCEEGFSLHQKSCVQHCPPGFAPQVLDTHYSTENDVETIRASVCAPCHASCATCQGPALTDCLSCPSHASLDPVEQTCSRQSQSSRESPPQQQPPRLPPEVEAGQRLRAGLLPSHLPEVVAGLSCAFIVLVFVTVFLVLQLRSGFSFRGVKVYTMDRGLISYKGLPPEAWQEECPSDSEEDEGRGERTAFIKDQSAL

As to `CC(C)C[C@@H](NC(=O)[C@H](Cc1ccccc1)NC(=O)c1cnccn1)B(O)O`, the Potency is 100 nM (active) in [1]; 89.1 nM (active) in [2]; 126 nM (active) in assay [3]; 112 nM (active) in assay [4]; 95.3 nM (active) in assay [5]; 112 nM (active) in [6]. Moreover, the Potency in assay [7] is 169 nM (active); in assay [8], 95.3 nM (active); in [9], 135 nM (active); in [10] it was 63.1 nM (active); in assay [11], 135 nM (active); in assay [12] it was 269 nM (active). For the same compound, the Potency is 675 nM (active) in assay [13]; 190 nM (active) in assay [14]; 135 nM (active) in assay [15]; 95.3 nM (active) in [16]; 95.3 nM (active) in assay [17]; 100 nM (active) in assay [18]. In addition, the Potency in [19] is 426 nM (active); in [20] it was 301 nM (active); in assay [21], 190 nM (active); in assay [22] it was 100 nM (active); in [23], 126 nM (active); in assay [24], 141 nM (active). Moreover, the Potency in assay [25] was 107 nM (active); in assay [26] it was 79.4 nM (active); in assay [27] it was 44.7 nM (active); in [28] it was 70.8 nM (active); in assay [29] it was 79.4 nM (active); in assay [30] it was 112 nM (active). In addition, the Potency in assay [31] is 112 nM (active); in [32] it was 79.4 nM (active); in assay [33], 213 nM (active); in assay [34], 141 nM (active); in assay [35], 100 nM (active); in assay [36] it was 35.5 nM (active). The Potency in assay [37] is 100 nM (active); in assay [38], 112 nM (active).

In the case of `O=C(CSc1ncccc1C(=O)Oc1ccccc1Cl)Nc1ccc(C(F)(F)F)cc1Cl`, the Potency result in assay [39] is “inactive”.

For the compound `O=C(Nc1cccc2ccccc12)O[C@@H]1CO[C@H]2[C@@H]1OC[C@@H]2NS(=O)(=O)c1ccc2ccccc2c1`, in [39], the Potency is 69800 nM (active). Further, the Potency result in [40] and in assay [41] was “inactive” throughout.

In the case of `CC(C)CN1CC(COc2cccc(C(F)(F)F)c2)Oc2ccnc(-c3ccc(OCC(=O)O)cc3)c2C1=O` (configuration not stated), the Potency result in [39], in assay [40], in [41] and in assay [43] was “inactive” each time. Besides, in assay [42], the Potency is 141000 nM (active).

The values above are taken from PubChem BioAssay (NCATS).
